Calls of active or inactive are those of the source.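 How the source made its calls, unless noted: active means z-score of at least 1.8 in each of two replicates, scored against plate mean and spread of sample wells; inactive means the rest.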
Columns and labels:
[1] = survival rescue of mitochondrial mutant cells in low glucose, primary screen, MELAS cybrids, Rieske KO mouse fibroblasts, CellTiter-Glo (AID 1508586;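 active means mean z-score across replicates of 1.96 or higher in either the MELAS or the Rieske mutant cell line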;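 further: test concentration not given here; z relative to plate mean and SD of compound and empty wells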)
[2] = viability rescue of complex I mutant cybrids, primary screen, cell-based, galactose medium, ATP luminescence (AID 1645843); settings: complex I mutant cybrid cells, 72 h, stronger effect = higher value;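 further: positive z means more ATP and so rescue of galactose-driven cybrid death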
[3] = MELAS cybrid survival, CellTiter-Glo 48 h, stronger effect = higher value
[4] = Rieske KO mouse fibroblast survival, CellTiter-Glo 72 h

## Cc1ncc(CNc2cc(C(=O)Nc3cccc(N(C)C)c3)cc(S(=O)(=O)N3CCCC3)c2)[nH]1
[1]; [3]
  z-score: -0.563 (inactive)
[1]; [4]
  z-score: -0.237
[2]
  z-score: 0.295 (inactive)

## Cc1cnc(CNC(=O)c2cc(-c3ccccc3)cc(S(=O)(=O)N3CCN(C)CC3)c2)cn1
[1]; [3]
  z-score: 0.213 (inactive)
[1]; [4]
  z-score: -0.355
[2]
  z-score: -0.045 (inactive)

## CN1CCN(S(=O)(=O)c2cc(C(=O)NCCc3ccccn3)cc(-c3ccccc3)c2)CC1
[1]; [3]
  z-score: -0.308 (inactive)
[1]; [4]
  z-score: -0.279
[2]
  z-score: -0.695 (inactive)

## COCC(=O)Nc1c(C(=O)OC)n(C)c2ncc(NCc3cnn(C)c3C)cc12
[1]; [3]
  z-score: -0.241 (inactive)
[1]; [4]
  z-score: -0.209
[2]
  z-score: -0.64 (inactive)

## CCc1nc(Cn2c3c(cc(-c4ccccc4C)c2=O)CN(Cc2ccc(O)c(Cl)c2)CC3)no1
[1]; [3]
  z-score: -0.286 (inactive)
[1]; [4]
  z-score: -0.271
[2]
  z-score: 0.44 (inactive)

## O=C(Cn1cnc2ccccc21)N1CCc2c(cc(-c3cccc(Cl)c3)c(=O)n2CC2CC2)C1
[1]; [3]
  z-score: 0.334 (inactive)
[1]; [4]
  z-score: -0.586
[2]
  z-score: -0.315 (inactive)

## CC1=C(C(=O)N2CC(=O)N(CC(C)C)CC(OCc3ccccc3)C2)OCCO1 (configuration not stated)
[1]; [3]
  z-score: 0.636 (inactive)
[1]; [4]
  z-score: -0.606
[2]
  z-score: 0.39 (inactive)

## COC(=O)CN1C(=O)N(CCc2ccccc2)C2(CCN(Cc3ccc4c(c3)OCCO4)CC2)C1=O
[1]; [3]
  z-score: -0.212 (inactive)
[1]; [4]
  z-score: -0.109
[2]
  z-score: 1.24 (inactive)

## CCn1nc(C(=O)N(C)Cc2ccco2)c2c1CCC(N(C)Cc1ccon1)C2 (configuration not stated)
[1]; [3]
  z-score: -0.655 (inactive)
[1]; [4]
  z-score: -0.252
[2]
  z-score: -1.03 (inactive)

## CN(Cc1nc(-c2ccccc2)cs1)C1CCc2c(c(C(=O)N3CCSCC3)nn2C)C1 (configuration not stated)
[1]; [3]
  z-score: 0.0592 (inactive)
[1]; [4]
  z-score: 0.0851
[2]
  z-score: 0.7 (inactive)

## CCCCNC(=O)[C@@H]1C[C@H](CN2CCOCC2)CN(Cc2ccc3ccccc3c2)C1
[1]; [3]
  z-score: 0.321 (inactive)
[1]; [4]
  z-score: 0.627
[2]
  z-score: -0.385 (inactive)

## CC(C)CCNc1cc(C(=O)NCCCn2ccnc2)cc(S(=O)(=O)N2CCCC2)c1
[1]; [3]
  z-score: 0.646 (inactive)
[1]; [4]
  z-score: -0.386
[2]
  z-score: -0.97 (inactive)

## CCN1C(=O)N(CCc2ccccc2)C2(CCN(Cc3cnn(-c4ccccc4OC)c3)CC2)C1=O
[1]; [3]
  z-score: 0.108 (inactive)
[1]; [4]
  z-score: 0.254
[2]
  z-score: -0.37 (inactive)

## Cn1cc(CN2CC(OCc3cccnc3)CN(Cc3cn[nH]c3-c3ccccc3)CC2=O)cn1 (configuration not stated)
[1]; [3]
  z-score: -0.178 (inactive)
[1]; [4]
  z-score: -0.506
[2]
  z-score: 0.715 (inactive)

## CC(C)CN1CC(OCc2cccc(F)c2)CN(C(=O)Cn2cnc3ccccc3c2=O)CC1=O (configuration not stated)
[1]; [3]
  z-score: -0.0292 (inactive)
[1]; [4]
  z-score: 0.00727
[2]
  z-score: -0.43 (inactive)

## COc1cc(CN2CCc3c(c(C(=O)NCCCN4CCOCC4)nn3C)C2)cc2c1OCO2
[1]; [3]
  z-score: 0.109 (inactive)
[1]; [4]
  z-score: -0.162
[2]
  z-score: -0.765 (inactive)

## C[C@@H](NC(=O)N[C@H]1C[C@H]2C(=O)N[C@H](Cc3ccc(O)cc3)C(=O)N2C1)c1ccccc1
[1]; [3]
  z-score: -0.3 (inactive)
[1]; [4]
  z-score: -0.613
[2]
  z-score: 0.6 (inactive)

## Cn1ccnc1CN1C[C@@H](CN2CCOCC2)C[C@@H](C(=O)N2CCCC2)C1
[1]; [3]
  z-score: 0.188 (inactive)
[1]; [4]
  z-score: 0.125
[2]
  z-score: -0.64 (inactive)

## CC(C)Cn1nc(C(=O)N2CCOCC2)c2c1CCC(NCc1ccc(F)cc1)C2 (configuration not stated)
[1]; [3]
  z-score: 0.123 (inactive)
[1]; [4]
  z-score: -0.12
[2]
  z-score: 0.625 (inactive)

## CCCCNC(=O)[C@@H]1C[C@H](CN2CCOCC2)CN(CCc2ccccc2)C1
[1]; [3]
  z-score: 1.78 (inactive)
[1]; [4]
  z-score: -0.178
[2]
  z-score: -0.965 (inactive)

## COc1ccc(/C=C/CN2CCc3c(cc(-c4cccc(-n5nc(C)cc5C)c4)c(=O)n3C)C2)cc1
[1]; [3]
  z-score: -0.672 (inactive)
[1]; [4]
  z-score: -0.157
[2]
  z-score: -0.63 (inactive)

## Cc1ccc(-c2cc(C(=O)N3CCC[C@H]3CO)cc(S(=O)(=O)N3CCOCC3)c2)s1
[1]; [3]
  z-score: -0.348 (inactive)
[1]; [4]
  z-score: 1.18
[2]
  z-score: -0.415 (inactive)

## COC(=O)c1c(NC(=O)C2CC2)c2cc(NC3CCOCC3)cnc2n1Cc1ccccc1
[1]; [3]
  z-score: -0.892 (inactive)
[1]; [4]
  z-score: 0.482
[2]
  z-score: -0.845 (inactive)

## Cc1ccc(-c2cc(C(=O)N(C)CCc3cnn(C)c3)cc(S(=O)(=O)N3CCOCC3)c2)s1
[1]; [3]
  z-score: -0.0954 (inactive)
[1]; [4]
  z-score: -0.0313
[2]
  z-score: 0.925 (inactive)

## COc1ccccc1CNC1CCc2c(c(C(=O)N3CCc4ccccc4C3)nn2C)C1 (configuration not stated)
[1]; [3]
  z-score: -0.107 (inactive)
[1]; [4]
  z-score: -0.0135
[2]
  z-score: 0.07 (inactive)

## CN1CCCC1CCNC(=O)c1cc(-c2ccccc2)cc(S(=O)(=O)N2CCSCC2)c1 (configuration not stated)
[1]; [3]
  z-score: -0.508 (inactive)
[1]; [4]
  z-score: -0.0913
[2]
  z-score: 0.505 (inactive)

## CC(C)CCN1C(=O)N(C(C)C)C(=O)C12CCN(Cc1ccc(CN3CCCCC3)s1)CC2
[1]; [3]
  z-score: -0.0425 (inactive)
[1]; [4]
  z-score: -0.0124
[2]
  z-score: 1.27 (inactive)

## CC(C)[C@@H]1NC(=O)[C@@H]2C[C@H](NC(=O)OCc3ccccc3)CN2C1=O
[1]; [3]
  z-score: -0.138 (inactive)
[1]; [4]
  z-score: -0.152
[2]
  z-score: -1.16 (inactive)

## CC[C@@H]1NC(=O)[C@H]2CN(CCC(C)C)CCN2C1=O
[1]; [3]
  z-score: 0.225 (inactive)
[1]; [4]
  z-score: 0.0851
[2]
  z-score: -0.555 (inactive)

Reference: PubChem BioAssay
